# In PubChem BioAssay (Tox21):
# Inconclusive results are not listed. Entries that show only a call come without a potency. Calls of active or inactive are those of the source. Calls come from the whole dose curve; as a rule, active = well fitted cell-killing curve with a large enough effect in the repeat runs; inconclusive = weak or mixed curves, or effect the other way; inactive = flat fitted curve, though single readings scatter.
# Test: qHTS assay to identify small molecule antagonists of the androgen receptor (AR) signaling pathway using the MDA cell line - cell viability counter screen (AID 743041; note: nearly all actives have a fitted effect of over 45% in size)
# Details: MDA-kb2 viability, CellTiter-Fluor, 16 h, cells co-treated with R1881 androgen agonist; series mostly up to 70.3 µM
# Text: National Center for Advancing Translational Sciences [NCATS]
# NIH Chemical Genomics Center [NCGC]
# U.S. Environmental Protection Agency [EPA]
# National Institutes of Environmental Health Sciences [NIEHS]
# National Toxicology Program [NTP]
# U.S. Food and Drug Administration [FDA]
# Androgen receptor (AR), a nuclear hormone receptor, plays a critical role in AR-dependent prostate cancer and other androgen related diseases. Endocrine disrupting chemicals (EDCs) and their interactions with steroid hormone receptors like AR may cause disruption of normal endocrine function as well as interfere with metabolic homeostasis, reproduction, developmental and behavioral functions. To identify the compounds that inhibit AR signaling, MDA-kb2 AR-luc cell line (from ATCC, deposited by Wilson et al.) was used to screen the Tox21 10K compound library. MDA-kb2 AR-luc cell line is human breast carcinoma cell line that was stably transfected with a luciferase reporter gene under control of the MMTV promoter containing response elements for both androgen receptor (AR) and glucocorticoid receptor (GR). The cytotoxicity of the Tox21 compound library against the MDA-kb2 AR-luc cell line was tested in parallel by measuring the cell viability using CellTiter-Fluor assay (Promega, Madison, WI) in the same wells.
# Tox21 Assay Protocol Summary:
# MDA-kb2 AR-luc cells were dispensed at 3,000 cells/4 uL/well of culture medium into white wall/solid-bottom 1536-well plates using a Multidrop Combi (ThermoFisher Scientific, Waltham, MA) dispenser. After the assay plates were incubated at a 37C and 0% CO2 for 5 hr, 23 nL of compounds dissolved in DMSO, positive controls or DMSO only was transferred to the assay plate by a Pintool station (Kalypsys, San Diego, CA), followed by addition of 1 uL of agonist (R1881) in culture medium using a Bioraptr Flying Reagent Dispenser (FRD) workstation (Beckman Coulter, Indianapolis, IN, USA). The plates were incubated at a 37C and 0% CO2 for 16 h. After 15.5 h incubation, 1uL of CellTiter-Fluor reagent (Promega) was added using a Bioraptr FRD to each plate for measuring cytotoxicity. The fluorescence intensity was quantified on a ViewLux plate reader (PerkinElmer, Shelton, CT) following 30 min incubation at 37C and 0% CO2.
# Potency is the fitted concentration of half-maximal effect.
row,Structure (SMILES),Potency
1,Cc1ccccc1-n1c(C)nc2ccccc2c1=O,inactive
2,O=P(O)(O)C(Cl)(Cl)P(=O)(O)O,inactive
3,c1ccc(C2(c3ccccc3)CC2C2=NCCN2)cc1 (stereo not given),inactive
4,CN[C@@H](C)Cc1ccccc1,inactive
5,C/C(=C\c1csc(C)n1)[C@@H]1C[C@@H]2O[C@]2(C)CCC[C@H](C)[C@H](O)[C@@H](C)C(=O)C(C)(C)[C@@H](O)CC(=O)O1,inactive
6,c1csc(C2(N3CCCCC3)CCCCC2)c1,inactive
7,Oc1cccc[c]1[Hg][Cl],7.5 µM (active)
8,COC(COC(N)=O)C1=C(N2CC2)C(=O)C(C)=C(N2CC2)C1=O (stereo not given),13.3 µM (active)
9,Cc1cccc(C(C)c2cnc[nH]2)c1C (stereo not given),inactive
10,S=C(S)N1CCNCC1,inactive
11,CCCN1CCC[C@H](c2cccc(O)c2)C1,inactive
12,ClC1=C(Cl)[C@]2(Cl)[C@@H]3[C@@H](Cl)[C@H]4O[C@H]4[C@@H]3C1(Cl)C2(Cl)Cl,inactive
13,Cc1nnc2n1-c1sc(Br)cc1C(c1ccccc1Cl)=NC2,inactive
14,CC1(C)S[C@@H]2[C@H](N)C(=O)N2[C@H]1C(=O)O,inactive
15,Oc1ccc2c3c1O[C@H]1[C@@H](O)CC[C@@]4(O)[C@@H](C2)N(CC2CCC2)CC[C@]314,inactive
16,CN1[C@H]2CC[C@@H]1[C@@H](C(=O)O)[C@@H](OC(=O)c1ccccc1)C2,inactive
17,C[C@]12N[C@H](Cc3ccccc31)c1ccccc12,inactive
18,CCCCC[C@@H](O)C1C(=O)OC(C)[C@H](O)/C=C/C=C/C=C/C=C/C=C(\C)C(O)C(O)C(O)C[C@H](O)C[C@H](O)C[C@H](O)C[C@H](O)C[C@@H]1O (stereo not given in full),inactive
19,C[C@]12CC[C@@H]3c4ccc(OC(=O)N(CCCl)CCCl)cc4CC[C@H]3[C@@H]1CC[C@@H]2OP(=O)(O)O,inactive
20,O=C1Nc2ccc(Cl)cc2C(c2ccccc2Cl)=NC1O (stereo not given),inactive

row,Structure (SMILES),Potency
1,C1CN(P2(N3CC3)=NP(N3CC3)(N3CC3)=NP(N3CC3)(N3CC3)=N2)CCO1 (stereo not given),inactive
2,NC(=O)CN1CC(O)CC1=O (stereo not given),inactive
3,O=C1CN(O)C(c2ccccc2)=c2cc(Cl)ccc2=N1,inactive
4,CCC(C)(S(=O)(=O)CC)S(=O)(=O)CC,inactive
5,CCCCNC(C)(C)[P+](=O)O,inactive
6,O=C(OCCN1CCCCC1)C(O)(c1ccccc1)c1ccccc1,inactive
7,CC[N+](C)(CC)CCOC(=O)C(O)(c1ccccc1)c1ccccc1,inactive
8,Cc1nnc2n1-c1ccc(Cl)cc1C(c1ccccc1Cl)=NC2,inactive
9,CC(=O)OO,inactive
10,[H+].[H+].[Hg+2].[O-]B([O-])[O-].[c-]1ccccc1,13.3 µM (active)
11,O=C1CCCCC1CN1CCCCC1 (stereo not given),inactive
12,C[N+]1([O-])[C@@H]2CC(OC(=O)[C@H](CO)c3ccccc3)C[C@H]1[C@@H]1O[C@@H]12 (stereo not given in full),inactive
13,Nc1ccc([N+](=O)[O-])cc1,30.6 µM (active)
14,O=C(CS(=O)C(c1ccccc1)c1ccccc1)NO (stereo not given),inactive
15,CCC(=O)O[C@]1(c2ccccc2)CCN(C)C[C@H]1C,inactive
16,CCNC1(c2cccs2)CCCCC1=O (stereo not given),inactive
17,CO/C=C(/C(=O)OC)c1ccccc1Oc1cc(Oc2ccccc2C#N)ncn1,21.7 µM (active)
18,Cc1cc(C(C)(C)c2ccc(O)c(C)c2)ccc1O,inactive
19,CC(C)(O)[C@@H]1[C@H]2OC(=O)[C@@H]1[C@]1(O)C[C@H]3O[C@]34C(=O)O[C@H]2[C@]14C,inactive
20,C[C@]12CCC(=O)C[C@@H]1CC[C@@H]1[C@@H]2CC[C@@]2(C)[C@H]1CC[C@]2(C)O,inactive
